Source: PubChem BioAssay AID1851 (National Center for Advancing Translational Sciences (NCATS), 2009)
The campaign covered roughly 16,000 compounds. About 5,100 (32%) were called active. Roughly 25% stayed inconclusive and do not appear here. This is one part of the list. Unmarked numbers belong to inactive results. Calls follow the shape of the dose curve; as a rule, active = well fitted curve in the direction sought with a large enough effect; inconclusive = small, poorly fitted or top-dose-only effect, or effect the other way; inactive = no such curve, though single readings can be large or run the other way.

These compounds were tested against Cytochrome P450 3A4 (Homo sapiens) (UniProt P08684) (assay: Cytochrome panel assay with activity outcomes). Conditions: recombinant CYP, pro-luciferin dealkylation, luminescence, p450-cyp3a4; series mostly up to 57.1 µM.
% is scaled to controls: 0 for no effect and ±100 for the full control effect.

Chain of Cytochrome P450 3A4 (Homo sapiens) (P08684 whole entry, looked up): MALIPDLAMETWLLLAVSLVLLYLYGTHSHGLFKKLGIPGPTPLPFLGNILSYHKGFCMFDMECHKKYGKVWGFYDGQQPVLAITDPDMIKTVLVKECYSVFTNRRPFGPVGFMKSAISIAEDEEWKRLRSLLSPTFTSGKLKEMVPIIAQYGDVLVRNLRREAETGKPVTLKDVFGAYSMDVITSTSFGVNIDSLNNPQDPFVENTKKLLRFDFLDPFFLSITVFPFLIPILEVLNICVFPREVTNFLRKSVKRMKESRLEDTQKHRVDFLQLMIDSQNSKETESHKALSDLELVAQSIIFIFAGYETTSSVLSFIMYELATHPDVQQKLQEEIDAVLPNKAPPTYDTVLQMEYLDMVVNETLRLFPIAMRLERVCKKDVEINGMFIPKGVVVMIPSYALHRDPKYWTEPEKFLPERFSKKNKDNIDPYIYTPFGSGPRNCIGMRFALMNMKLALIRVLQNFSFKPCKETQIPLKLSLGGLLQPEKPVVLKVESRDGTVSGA

Q: `CCN(CC)CCc1nc(-c2ccccc2)no1` was tested. Which AC50 did it give?
A: Its AC50 is “inactive”.

Q: For `C[C@](N)(C(=O)O)c1ccc(-c2nn[nH]n2)cc1`, which AC50 is on record?
A: The AC50 was “inactive”.

Q: How did the AC50 turn out when `Cc1ccc(Oc2cc(N3CCOCC3)nc(-c3ccccc3)n2)cc1` was run?
A: Its AC50 is 14.1 µM (active).

Q: How did the activity, negative = inhibition turn out when `O=C(Cn1cc(C(F)(F)F)ccc1=O)N1CCN(S(=O)(=O)c2ccccc2)CC1` was run?
A: Its activity, negative = inhibition is -26.5% [at 11.4 µM].

Q: `O=C(C(NS(=O)(=O)c1cccs1)c1ccccc1)N1CCN(c2ccccc2)CC1` (configuration not stated) was tested. Which AC50 did it give?
A: Its AC50 is 3.16 µM (active).

Q: `Cc1ccc(NCC(=O)N/N=C\c2ccc([N+](=O)[O-])o2)cc1` was tested. Which AC50 did it give?
A: Its AC50 is 25.1 µM (active).

Q: With `O=C(Nc1nccs1)c1sc2cc(Cl)ccc2c1Cl` as the compound, how does the AC50 read?
A: The AC50 was 10 µM (active).

Q: For `CCOC(=O)c1sc(=N)n(-c2ccc(OC)cc2)c1C`, which AC50 is on record?
A: Its AC50 is 7.08 µM (active).

Q: With `Cc1ccc(C)c(OCCCC(C)(C)C(=O)O)c1` as the compound, how does the activity, negative = inhibition read?
A: Its activity, negative = inhibition is 5.28% [at 25.6 µM].

Q: Which AC50 does the source give for `Cn1c(=O)[nH]c(=O)c2c1nc(CN1CCOCC1)n2CCCO` here?
A: Its AC50 is “inactive”.

Q: For `N#C/C(=C\c1cccs1)C(=O)NCC1CCCO1` (configuration not stated), which AC50 is on record?
A: The AC50 was “inactive”.

Q: `COCCNc1ncnc2ccc(-c3ccccc3C(F)(F)F)cc12` was tested. Which AC50 did it give?
A: The AC50 was 15.8 µM (active).

Q: With `O=C(O)c1cc(N=Nc2ccc([N+](=O)[O-])cc2)ccc1O` as the compound, how does the activity, negative = inhibition read?
A: The activity, negative = inhibition was -6.97% [at 11.4 µM].

Q: `O=C(CSc1ccc(Cl)cc1)Nc1ccc(N2CCN(c3ccccc3)CC2)c(F)c1` was tested. Which AC50 did it give?
A: The AC50 was “inactive”.

Q: With `N#CCCn1cc(/C=N/O)c(-c2ccc(Cl)cc2)n1` as the compound, how does the AC50 read?
A: The AC50 was 12.6 µM (active).

Q: `CC(=O)NN1C(=O)c2ccc(Oc3cccc([N+](=O)[O-])c3)cc2C1=O` was tested. Which AC50 did it give?
A: Its AC50 is “inactive”.

Q: With `O=C(c1ccccc1)c1ccc(OCCn2cnc3ccccc3c2=O)cc1` as the compound, how does the activity, negative = inhibition read?
A: The activity, negative = inhibition was 26.6% [at 2.29 µM].

Q: `CC(NC(=O)Cn1cnc([N+](=O)[O-])n1)c1ccccc1` (configuration not stated) was tested. Which AC50 did it give?
A: The AC50 was “inactive”.

Q: With `COc1nc(C)nc(Cl)c1NC1=NCCN1` as the compound, how does the AC50 read?
A: The AC50 was “inactive”.

Q: Which activity, negative = inhibition does the source give for `CN(C)CN1CSC(=S)N(CN(C)C)C1` here?
A: The activity, negative = inhibition was -11.6% [at 11.4 µM].

Q: How did the AC50 turn out when `Cc1cc(N2CCOCC2)nc(SCc2ccc(Cl)cc2Cl)n1` was run?
A: Its AC50 is 2.24 µM (active).

Q: Which AC50 does the source give for `O=C1/C(=C/c2cccnc2)SC(=S)N1Cc1ccco1` here?
A: Its AC50 is 1 µM (active).

Q: How did the AC50 turn out when `NC(N)=NN=Cc1c(Cl)cccc1Cl` was run?
A: Its AC50 is “inactive”.

Q: How did the activity, negative = inhibition turn out when `O=C(/C=C/c1ccco1)NC(=S)Nc1ccc(N2CCOCC2)c(Cl)c1` was run?
A: Its activity, negative = inhibition is 12.4% [at 2.29 µM].

Q: With `COc1ccccc1CN1CCC2(CC1)CCN(S(=O)(=O)c1ccccc1)CC2` as the compound, how does the AC50 read?
A: Its AC50 is “inactive”.

Q: How did the activity, negative = inhibition turn out when `O=C(O)/C=C\C(=O)Nc1ccccn1` was run?
A: Its activity, negative = inhibition is -10.9% [at 11.4 µM].

Q: For `COc1cccc(-c2nccc(NCc3cccs3)n2)c1`, which AC50 is on record?
A: The AC50 was 5.01 µM (active).
